HepG2 viability – kills HepG2 cells in TGF-b inhibitor counter-screen; Potency, µM (top dose mostly 46.1 µM), for the others: at the top dose activity change, negative = cytotoxicity, hits mostly cytotoxic; HepG2 CAGA-GFP viability, ATP luminescence, 18 h; 410,000 compounds, 0.76% hits
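CellTiter-Glo luminescence gave cytotoxicity after 18 hours at 37 degrees C. The cells were HepG2 CAGA-GFP in 1% FBS DMEM, stimulated with 500 pg/mL TGF-beta after compound addition. %Activity was normalised to no-cell wells (complete cell-killing) and DMSO (no toxicity), and curves were fitted and classified.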
S2 tox – reduces viability in counter-screen for ATXN expression inhibitors; 400,000 compounds, 0.49% hits; AID 651635; Potency, µM (titrated, usually from 56.7 µM), usual class: cytotoxic; S2 cells (HEK-293 line with an ATXN2-luciferase reporter) viability, CellTiter-Fluor protease fluorescence, 24 h; further: nearly all actives have a fitted effect of over 40% in size
ATXN2 expr inh – ATXN2 expression inhibition; HEK-293 ATXN2-luciferase reporter, luminescence, 24 h; Potency, µM (titrated, usually from 57 µM), without a hit: top-dose activity change, negative = inhibition, most hits filed as inhibitors; 360,000 compounds, 0.72% hits; AID 1745845; further: on the % scale 0 is the no-effect control and ±100 the full control effect; nearly all actives have a fitted effect of over 55% in size
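qHTS (up to 57 uM final) was run with 24 h compound exposure of reporter cells at 37 °C. Each well was multiplexed: SteadyGlo luminescence measured ATXN2-luciferase expression after a fluorogenic Gly-Phe-AFC viability readout (25 uM final).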
TGFb inhibitor – blocks TGF-b signaling | HepG2 CAGA-GFP TGF-b/SMAD3 reporter, GFP fluorescence, 18 h; TGF-beta stimulated, 500 pg/mL final | Potency, µM (highest dose often 46.1 µM), inactives show at the top dose activity, negative = inhibition, actives largely listed as inhibitors | 410,000 compounds, 1.2% hits | AID 588855; further: on the % scale 0 is the no-effect control and ±100 the full control effect; nearly all actives have a fitted effect of over 65% in size
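GFP signal (ex488/em500-530) from TGF-beta-stimulated HEPG2 CAGA-GFP cells, 500 pg/mL final, 18 h at 37 degrees C in DMEM plus 1% FBS, normalized to unstimulated and DMSO-stimulated controls.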
HT1080 IDH1KD tx – HT-1080 IDH1 knockdown cell toxicity (counter line). HT-1080 IDH1 knockdown viability, ATP luminescence, 48 h. 360,000 compounds, 2% hits. AID 686971. Potency, µM (doses to about 46.1 µM), for inactives: at the top dose activity, negative = toxicity, hits mostly cytotoxic;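 further: 0% = DMSO wells and -100% = cell-free medium wells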
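HT-1080-IDH1KD cells (IDH1 knocked down), 750/well in RPMI with 5% FBS, treated with compound 48 h at 37 degrees C. Viability by CellTiter-Glo luminescence, normalised to DMSO and no-cell wells; concentration-response curves classed.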
HT1080NT lethal – kills 2HG-producing HT-1080-NT fibrosarcoma cells | HT-1080-NT fibrosarcoma viability, CellTiter-Glo ATP luminescence, 48 h | AID 686970 | 360,000 compounds, 1.6% hits | Potency, µM (titrated, usually from 46.1 µM), inactives show top-dose activity, negative = less viability, actives largely listed as cytotoxic;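 further: NT is the 2HG producing partner of a matched IDH1 knockdown line; 0% = DMSO-treated cells and -100% = media-only wells without cells; nearly all actives have a fitted effect of over 55% in size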
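Toxicity toward the 2HG-producing NT line was scored as %Activity, normalised to DMSO and no-cell wells, from CellTiter-Glo luminescence after 48 hours' treatment.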
* = called active by the depositor; i = inactive; ? = inconclusive; nt = no result shown; ! = not active in a repeat; [ ] = dose if it differs, or a comment. An excerpt weighted towards active compounds, which were near 3.9% of everything screened. The call rests on the fitted dose curve; in most records, active means well fitted curve in the direction sought with a large enough effect; inconclusive means small, poorly fitted or top-dose-only effect, or another doubt; inactive means no such curve, though single readings can be large; an effect the other way counts as inactive or inconclusive. Potency means the concentration at half of the fitted maximal effect.

SMILES | HepG2 viability | S2 tox | ATXN2 expr inh | TGFb inhibitor | HT1080 IDH1KD tx | HT1080NT lethal
C(=N\Nc1nc2ccccc2[nH]1)/c1ccccn1 | -83% | ? | nt | ? | 18µM* | ?
CC(=O)Nc1ccc(NS(=O)(=O)c2ccc(-c3cnc(C4CC4)o3)cc2)cc1 | -23% | i | 0% | -3% | -6% | -9%
CC(=O)Nc1ccc(NC(=O)/C=C/c2ccc3c(c2)OCO3)cc1 | 0% | nt | -3% | -20% | -19% | ?
Cc1ccc(-n2ncc3c(NC4CCCC4)ncnc32)cc1 | -17% | i | -5% | 0% | nt | nt
N#Cc1cc2c(nc1SCc1ccncc1)CCC2 | -39% | i | 27% | 13µM* | ? | ?
CCN(c1ccccc1)S(=O)(=O)c1ccc(C(=O)N(CCCN(C)C)c2nc3cc4c(cc3s2)OCO4)cc1 | -108% | i | ? | 22µM* | ? | ?
Cc1cc(C)c2cccc(NC(=S)NC(=O)c3ccccc3)c2n1 | -11% | i | 11% | -20% | 2.8µM* | 2.5µM*
COC(=O)NNC(=O)c1ccc(Cl)cc1Cl | 17% | ? | -22% | 1% | 22% | 20%
CC(C)C[C@H](NC(=O)c1nc[nH]c1C(=O)NCc1ccccc1)C(=O)OC(C)(C)C | -80% | ? | ? | 11µM* | -26% | -3%
CCCNC[C@H](O)COc1ccccc1C(=O)CCc1ccccc1 | nt | i | nt | nt | nt | nt
COc1ccccc1CNC(=O)c1ccc2c(c1)sc1nc(-c3ccc(F)cc3)cn12 | -6% | nt | nt | -21% | nt | nt
COc1ccc2c(c1)C=C(CN1CCC(CO)(CCc3ccccc3)CC1)CO2 | -24% | i | -18% | -24% | -18% | -8%
CCCN(CCC)CCNC(=O)c1cc2c(-c3ccc(Cl)cc3)nn(C)c2s1 | -14% | ? | ? | -11% | -14% | -18%
COCC(=O)Nc1cc(C(=O)N2CC3(C)CC2CC(C)(C)C3)c2c(c1)nc(-c1ccncc1)n2C (configuration not stated) | nt | i | nt | nt | nt | nt
Cn1c(=O)c2cc(NC(=O)Cc3cccc4ccccc34)ccc2n1-c1ccccc1 | 4% | i | -8% | 11% | ? | ?
CN1CCN(c2ccc(Cl)cc2NC(=O)C2COc3ccccc3O2)CC1 (configuration not stated) | -74% | i | -8% | -1% | ? | 15µM*
Cc1ccc(CN2C(=O)C(=O)c3cc(Br)cc(C)c32)cc1 | -98% | nt | ? | ? | nt | nt
COc1ccc(CN2CCCC(n3cc(C(=O)N4CCCCC4)nn3)C2)c(OC)c1C (configuration not stated) | nt | i | nt | nt | nt | nt
COC(=O)c1ccc(NC(C)=O)cc1OC | nt | i | 2% | nt | nt | nt
C=CCn1c(CNc2ccc(C)cc2)nnc1SCC(=O)N/N=C/c1ccc(O)cc1O | 1% | i | 20µM* | ? | -16%[9.24 µM] | ?
O=C(NC1CCCCC1)C(c1cccc2ccccc12)n1c(=O)c(-c2cc3ccccc3[nH]2)nc2ccccc21 (configuration not stated) | nt | nt | nt | nt | 18µM* | 21µM*
Cc1cc(C)nc(NC(=O)c2ccc([N+](=O)[O-])o2)n1 | -13% | ? | 6% | ? | -20% | -3%
CN1C(=O)/C(=C/c2cc(N=Nc3ccccc3)ccc2O)SC1=S | -10% | 28µM* | ? | ? | 17% | 1%
COc1ccc(-c2nc3scc(CCNC(=O)c4cccc(Br)c4)n3n2)cc1 | -21% | 18µM* | ? | ? | nt | nt
COc1cccc(-c2sc3ccc(OC)cc3c2-c2ccc(OCCN3CCCC3)cc2)c1 | -107% | ? | ? | ? | ? | ?
SMILES | HepG2 viability | S2 tox | ATXN2 expr inh | TGFb inhibitor | HT1080 IDH1KD tx | HT1080NT lethal
COc1cccc(C2(CC(=O)N3CCN(c4ccccn4)CC3)CC(=O)N(C3CCCC3)C2=O)c1 (configuration not stated) | nt | i | nt | nt | nt | nt
COc1cc(-c2cc3nc(NC4CCCCC4)ccn3n2)cc(OC)c1OC | -23% | ? | -16% | -20% | 16µM* | 18µM*
CCCCCn1c(CN2CCN(c3cccc(Cl)c3)CC2)nc2c1c(=O)[nH]c(=O)n2C | -71% | ? | 25µM* | ? | ? | ?
c1nc(CCO[C@H]2CCCCO2)cc2cc3c(cc12)OCO3 | -15% | i | 11µM* | 10% | 7% | 7%
N#C/C(=C\c1ccc(N2CCOCC2)o1)c1ccccc1 | -55% | i | 187% | ? | 4.5µM* | ?
COc1cccc(C2c3c(-c4ccccc4)n[nH]c3C(=O)N2c2ccc(C(=O)O)cc2)c1 (configuration not stated) | -3% | i | 2% | ? | 4% | -2%
CN(CCOc1ccc(Cl)cc1)C(=O)c1cccc(S(=O)(=O)N2CCN(c3ccc(F)cc3)CC2)c1 | -3% | ? | ? | ? | -3% | ?
Cc1ccccc1OCCc1c(C)[nH]c(=S)[nH]c1=O | 0% | i | -24% | -15% | 2.1µM* | 2.3µM*
CC1CN(Cc2cccn2-c2ncccn2)Cc2cc(Cl)ccc2O1 (configuration not stated) | nt | i | nt | nt | nt | nt
O=C(COc1ccc(S(=O)(=O)N2CCOCC2)cc1Cl)NC1CCCCC1 | -3% | i | -10% | ? | -9% | -6%
CCN(CC)C(=S)NC(=O)c1ccc(Cl)cc1Cl | -8% | i | 0% | -10% | 3.5µM* | 7.1µM*
O=C(CCS(=O)(=O)Cc1ccccc1)Nc1ncc([N+](=O)[O-])s1 | -15% | i | 26% | 0% | 18µM* | -8%
COc1cc(NC(=O)CCS(=O)(=O)c2nc(-c3cccs3)cc(C(F)(F)F)n2)cc(OC)c1OC | 11µM* | nt | nt | 13µM* | nt | nt
COc1ccccc1-c1cc(C(=O)Nc2cc(C)nn2-c2ccccc2)no1 | -44% | ? | -15% | -6% | 3.2µM* | ?
CCOC(=O)c1cc(-c2ccccc2)n(CCCC(=O)Nc2cccc(Cl)c2C)c1C | -56% | nt | nt | 11µM* | nt | nt
COc1cc(NC(=O)CSc2nc3nc(C)c(Cc4ccccc4)c(C)n3n2)cc(OC)c1OC | -21% | i | -16% | -8% | nt | nt
CCOc1ccc(CCN2C(=O)C(=O)N([C@@H](CC(C)C)CN3CCC[C@@H]3CN3C(=O)C(=O)NC[C@@H]3CC(C)C)C[C@@H]2Cc2ccccc2)cc1 | -2% | nt | ? | 20µM* | ? | ?
